Most compounds without a hit are left out; they make up all but 3.4% or so of the library.
PLC-gamma1 inh: inhibitors of human phospholipase C gamma1 | purified PLC-gamma1, fluorogenic substrate, fluorescence | inhibition, % at 12.2 µM | 370,000 tested, 0.84% active; in the data active means inhibition above about 9.5%
ADAM10 inh: ADAM10 inhibition, QFRET primary screen; O14672; recombinant ADAM10, EDANS/DABCYL FRET peptide cleavage, 3 h; inhibition, % at 7 µM; 370,000 tested, 0.62% active; AID 720582;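 active means inhibition above a per-campaign cutoff equal to the mean of compounds falling between control-based bounds plus 3 SD, cut at about 20% in these data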
HGIII-sPLA2 inh: Blocks human group III sPLA2 activity; QFRET BODIPY PC-A2 liposome hydrolysis, fluorescence; inhibition, % at 12.2 µM; 370,000 tested, 0.56% active;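 active means inhibition above mean plus 3 SD of compounds lying within the high and low control bounds, cut at about 19% in these data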
ADAM17 inh: ADAM17 inhibition, QFRET primary screen. 370,000 tested, 0.83% active. recombinant ADAM17, EDANS/DABCYL FRET peptide cleavage. inhibition, % at 6.95 µM. P78536. AID 720648;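 active means inhibition above the mean of compounds lying between control limits plus 3 SD, set per campaign, cut at about 8.5% in these data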
proKLK7 act: activators of human kallikrein-7 zymogen | P49862 | activation, % at 7 µM | 370,000 tested, 0.9% active | purified proKLK7, EDANS-DABCYL substrate fluorescence; 100% is mature enzyme control, 0% vehicle;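 active means activation above the mean of all tested compounds plus 3 SD, computed per campaign excluding outliers beyond control limits, cut at about 13% in these data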
Target sequence (P49862 whole entry, looked up): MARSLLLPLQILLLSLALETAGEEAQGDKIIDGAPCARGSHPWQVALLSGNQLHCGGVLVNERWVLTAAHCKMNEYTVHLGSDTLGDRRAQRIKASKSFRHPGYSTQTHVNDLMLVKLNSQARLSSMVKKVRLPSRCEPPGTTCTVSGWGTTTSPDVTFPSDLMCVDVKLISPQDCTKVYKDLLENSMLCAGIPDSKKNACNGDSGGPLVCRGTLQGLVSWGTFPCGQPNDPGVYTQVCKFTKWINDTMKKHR
PLCb3 inh: blocks human PLC-beta3 enzyme activity. Purified PLC-beta3, fluorogenic substrate, fluorescence. inhibition, % at 12.2 µM. 370,000 tested, 0.18% active. AID 720704
PLCgamma1 ctr: PLC-gamma1 inhibition, counter-screen for PLC-beta3 hits | purified PLC-gamma1, fluorogenic substrate, fluorescence | 3,300 tested, 3.1% active | AID 743258 | inhibition, % at 12.3 µM | shares compounds with PLC-gamma1 inh; in the data active means inhibition above about 9.5%
PLCb3 confirm: human PLC-beta3 inhibition, confirmation. purified PLC-beta3, fluorogenic substrate fluorescence. AID 743261. shares compounds with PLC-gamma1 inh. inhibition, % at 12.3 µM. 3,300 tested, 1% active
sPLA2 confirm: human GIII-sPLA2 inhibition, confirmation; shares compounds with HGIII-sPLA2 inh; inhibition, % at 12.2 µM; 2,000 tested, 34% active; recombinant hGIII-sPLA2, BODIPY PC-A2 QFRET fluorescence; AID 743280;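 active means mean inhibition across triplicates above the hit cutoff set in the earlier primary screen, cut at about 19% in these data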
BODIPY interf: optically interferes with 535nm fluorescence in sPLA2 counter-screen. shares compounds with HGIII-sPLA2 inh. BODIPY FL product fluorescence interference, QFRET. inhibition, % at 12.2 µM. 2,000 tested, 8.5% active;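 active means average inhibition above the solvent-only control mean plus 3 SD, cut at about 6% in these data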
535nm interf DR: interferes with 535nm fluorescence in dose response counter-screen. shares compounds with HGIII-sPLA2 inh. BODIPY FL product fluorescence interference, cell-free. IC50, µM. 240 tested, under 10 active;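 active means IC50 at or below 10 µM; inactive means IC50 above 10 µM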
Numbers stand for hits; - = inactive; . = not tested or not shown. Unless noted, no stated cut-off is given here; in the data, active means inhibition above about 11%; inactive means the rest.

SMILES	PLC-gamma1 inh	ADAM10 inh	HGIII-sPLA2 inh	ADAM17 inh	proKLK7 act	PLCb3 inh	PLCgamma1 ctr	PLCb3 confirm	sPLA2 confirm	BODIPY interf	others
CS/C(N)=N/N=C/c1c(O)ccc2ccccc12	-	-	23	-	-	-	.	.	28	-
NS(=O)(=O)c1cccc(NC(=O)c2cccs2)c1	-	-	21.2	-	-	-	.	.	-	-
Cc1cc(C)cc(N(CC(=O)NC2CCC(C)CC2)S(=O)(=O)c2ccc([N+](=O)[O-])cc2)c1 (configuration not stated)	-	-	-	-	-	-	.	.	.	.
O=C(CSc1nc2[nH]ncc2c(=O)[nH]1)NCc1ccc(F)cc1	11.7	-	95.9	-	-	-	-	-	-	-
O=C(NCCCc1ccccc1)OC1CC2CC1[C@H]1CCCCN1[C@H]2Cc1ccccc1 (some centres not stated)	-	-	-	-	-	-	.	.	.	.
O=C(CNC(=O)c1ccc(Cl)cc1Cl)OCc1ccccc1	-	-	-	-	-	-	.	.	.	.
O=C(Nc1ccccc1N1CCCCC1)c1cccc(Cl)c1	-	-	-	-	-	-	.	.	.	.
Nc1cc(N)c2c(c1)C(=O)c1ccccc1-2	9.8	-	19.9	-	-	-	-	-	37.7	-	535nm interf DR=-
Nc1[nH]c(C(=O)c2ccccc2)c(-c2ccccc2C(F)(F)F)c1C(=O)c1c[nH]c2ccccc12	-	-	-	-	-	-	.	.	.	.
Cc1ccc(C(=O)NNC(=S)NC(=O)c2ccco2)cc1	-	-	22	-	-	-	.	.	32	-	535nm interf DR=-
COc1ccccc1N1CCN(c2ccc([N+](=O)[O-])cc2Cl)CC1	-	-	20.4	-	-	-	.	.	-	-
COC(=O)C1=C(C)N(Cc2ccccc2C(F)(F)F)C(=NCc2ccc(C(F)(F)F)cc2)NC1c1cccc(F)c1 (configuration not stated)	-	-	-	-	-	-	.	.	.	.
C[C@@H]1CN([C@H](C)CO)C(=O)CCCn2nncc2CO[C@H]1CN(C)C(=O)Nc1cccc(Oc2ccccn2)c1	9.7	-	20.3	-	-	-	-	-	-	-
CCOC(=O)c1sc2ncc([N+](=O)[O-])cc2c1N	-	-	-	-	-	-	.	.	.	.
CSc1nnc(-c2cc(C)on2)n1-c1ccccc1	11.1	-	20.1	-	-	-	-	-	-	-
CN1C(=O)OC(C)(CCc2ccccc2)C1(C)O (configuration not stated)	-	-	-	-	-	-	.	.	.	.
CCOc1nc(Nc2ccc([N+](=O)[O-])cc2)nc(NC(C)(C)C)n1	9.8	-	20.9	-	-	-	-	-	-	-
FC(F)(F)C1=Nc2cccc3cccc(c23)N1	13.5	-	28.3	-	-	-	11.9	-	32.1	12.3
COC(=O)[C@]12C[C@H](CC(=O)N3CCN(C(=O)c4ccco4)CC3)C(=O)N(Cc3cccc4ccccc34)C1=C[C@H](COCc1ccccc1)O[C@@H]2C	-	-	-	-	-	-	.	.	.	.
COc1cccc(NC(=S)NC(=O)/C=C/c2ccco2)c1	-	-	-	-	-	-	.	.	.	.
COP(=O)(O)C(C)NC(=O)OCc1ccccc1 (configuration not stated)	-	-	-	-	-	-	.	.	.	.
CC(=O)c1cc(-c2cccc(CO)c2)c(=O)n2c1CCC2	-	-	-	-	-	-	.	.	.	.
Cc1ccc2cc(CCNC(=O)c3cccc([N+](=O)[O-])c3)c(=O)[nH]c2c1C	10.4	-	21.6	-	-	-	-	-	-	-
CCOC(=O)CNc1c(-c2ccc(OC)cc2)nc2ccc(Cl)cn12	-	-	-	-	-	-	.	.	.	.
CC[C@@H]1C(c2ccc(F)cc2)=NN(c2ccc(Br)cc2)[C@H]1C(=O)N1CCOC1=O	-	-	-	-	-	-	.	.	.	.
SMILES	PLC-gamma1 inh	ADAM10 inh	HGIII-sPLA2 inh	ADAM17 inh	proKLK7 act	PLCb3 inh	PLCgamma1 ctr	PLCb3 confirm	sPLA2 confirm	BODIPY interf	others
COc1cc(S(=O)(=O)n2c(C)nc3ccccc32)ccc1F	-	-	20	-	-	-	.	.	-	-
Cc1ccccc1OCCCN1CCC(C(O)(c2ccccc2)c2ccccc2)CC1	-	-	-	-	-	-	.	.	.	.
CCOC(=O)c1sc(=S)n(C)c1NC(=O)c1ccccc1C	-	-	24.4	-	-	-	.	.	-	-
CC(C)(C)c1ccc(CNc2nc(-c3ccccn3)nnc2-c2ccccc2)cc1	17.8	-	39.5	-	.	-	13.6	15.2	-	-
CCCOc1ccc(C(=O)NC(=S)Nc2nc3ccccc3s2)cc1	-	-	26	-	-	-	.	.	-	-
Cc1cc(S(=O)(=O)Nc2ccc(N3CCOCC3)cc2)ccc1Br	-	-	-	-	-	-	.	.	.	.
COC(=O)C1=C(C)N(Cc2cccc(C(F)(F)F)c2)C(=NCc2cc(OC)c(OC)c(OC)c2)NC1c1cccc(Cl)c1 (configuration not stated)	-	-	-	-	-	-	.	.	.	.
COc1ccc2c(c1)OC[C@H]1[C@H]2N2C(=O)c3cc(OC)c(OC)cc3NC(=O)[C@@]2(C)[C@H]1c1ccccc1	-	-	31.4	-	-	-	.	.	-	-
NC(=O)c1ccsc1NC(=O)COC(=O)c1ccccc1F	-	-	-	-	-	-	.	.	.	.
CCCCOc1ccc(Br)cc1CSC(=N)N	10.4	-	43.7	-	-	-	-	-	25.4	-
O=c1c2ccccc2nnn1CSc1ccccc1F	-	-	-	-	-	-	.	.	.	.
CN(C)C(=O)OCC1COc2ccccc2O1 (configuration not stated)	9.9	-	21.0	-	-	-	-	-	-	-
O=C(O)c1ccccc1C(=O)Nc1ccc(Nc2ccc([N+](=O)[O-])cc2[N+](=O)[O-])cc1	-	-	21.8	-	-	-	.	.	-	-
COCC(=O)Nc1nc(-c2ccc(-c3ccccc3)cc2)cs1	-	-	-	-	-	-	.	.	.	.
Cc1cccc(C(=O)NNC(=S)NC(=O)c2ccccc2)c1	-	-	23	-	-	-	.	.	36	-	535nm interf DR=-
Cc1ccc(Cn2cccc2C2=NC(C)CO2)cc1 (configuration not stated)	11.3	-	21.5	-	-	-	-	-	-	-
Cc1cccc(NC2=C(NC(=O)c3ccccc3)C(=O)c3ccccc3C2=O)c1	10.1	-	23.9	-	-	-	-	-	22.6	-

Bioassay records (PubChem)
